Screens from PubChem BioAssay.
This is a sample that favours compounds with a hit; in the whole collection about 5.7% have one here.
L3MBTL1 block: blocks human L3MBTL1; AlphaScreen L3MBTL1–H3K9me1 peptide binding; Potency, µM (series often up to 57.1 µM), hits mostly inhibitors; actives 0.66% (n = 230,000); further: nearly all actives have a fitted effect of over 60% in size
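L3MBTL1 (50 nM) pre-complexed 30 min with biotinylated H3(1-15)K9me1 peptide (75 nM), then compounds added for 30 min at room temperature; AlphaScreen streptavidin donor/nickel chelate acceptor beads (10 ug/mL final) read after 30 min dark incubation.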
HP1b chromo inh: HP1-beta chromodomain-methylated histone interaction inhibition; P83916; AlphaScreen HP1-beta / biotin-H3K9me3 peptide binding; Potency, µM (series often up to 114 µM), hits mostly inhibitors; actives 0.56% (n = 390,000); further: nearly all actives have a fitted effect of over 70% in size
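HP1-beta protein (50 nM final) preincubated 30 min at room temperature with biotinylated H3(1-18)K9me3 peptide (50 nM) in PBS pH 7.4, 0.01% Tween-20, then compound added for 30 min. AlphaScreen streptavidin donor/nickel chelate acceptor beads (10 ug/mL final), 30 min dark, luminescence read.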
BAZ2B inh: blocks human BAZ2B; Q9UIF8; AlphaScreen BAZ2B-H3K14Ac peptide displacement; Potency, µM (titrated, usually from 114 µM), actives largely listed as inhibitors; actives 4.4% (n = 360,000); further: nearly all actives have a fitted effect of over 60% in size
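Complex of BAZ2B and biotin-H3K14Ac (50 nM apiece) forms over 30 min at RT, then faces library compounds up to 110 uM for another 30 min; AlphaScreen beads added, 20 min dark incubation, luminescence read.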
JMJD2A Tudor inh: inhibitors of human JMJD2A Tudor domain; AlphaScreen JMJD2A-Tudor / H3K4me3 peptide binding; Potency, µM (top dose mostly 114 µM), actives largely listed as inhibitors; actives 4.4% (n = 390,000); further: nearly all actives have a fitted effect of over 50% in size
Target sequence (O75164 whole entry, looked up, the tested form may be a part): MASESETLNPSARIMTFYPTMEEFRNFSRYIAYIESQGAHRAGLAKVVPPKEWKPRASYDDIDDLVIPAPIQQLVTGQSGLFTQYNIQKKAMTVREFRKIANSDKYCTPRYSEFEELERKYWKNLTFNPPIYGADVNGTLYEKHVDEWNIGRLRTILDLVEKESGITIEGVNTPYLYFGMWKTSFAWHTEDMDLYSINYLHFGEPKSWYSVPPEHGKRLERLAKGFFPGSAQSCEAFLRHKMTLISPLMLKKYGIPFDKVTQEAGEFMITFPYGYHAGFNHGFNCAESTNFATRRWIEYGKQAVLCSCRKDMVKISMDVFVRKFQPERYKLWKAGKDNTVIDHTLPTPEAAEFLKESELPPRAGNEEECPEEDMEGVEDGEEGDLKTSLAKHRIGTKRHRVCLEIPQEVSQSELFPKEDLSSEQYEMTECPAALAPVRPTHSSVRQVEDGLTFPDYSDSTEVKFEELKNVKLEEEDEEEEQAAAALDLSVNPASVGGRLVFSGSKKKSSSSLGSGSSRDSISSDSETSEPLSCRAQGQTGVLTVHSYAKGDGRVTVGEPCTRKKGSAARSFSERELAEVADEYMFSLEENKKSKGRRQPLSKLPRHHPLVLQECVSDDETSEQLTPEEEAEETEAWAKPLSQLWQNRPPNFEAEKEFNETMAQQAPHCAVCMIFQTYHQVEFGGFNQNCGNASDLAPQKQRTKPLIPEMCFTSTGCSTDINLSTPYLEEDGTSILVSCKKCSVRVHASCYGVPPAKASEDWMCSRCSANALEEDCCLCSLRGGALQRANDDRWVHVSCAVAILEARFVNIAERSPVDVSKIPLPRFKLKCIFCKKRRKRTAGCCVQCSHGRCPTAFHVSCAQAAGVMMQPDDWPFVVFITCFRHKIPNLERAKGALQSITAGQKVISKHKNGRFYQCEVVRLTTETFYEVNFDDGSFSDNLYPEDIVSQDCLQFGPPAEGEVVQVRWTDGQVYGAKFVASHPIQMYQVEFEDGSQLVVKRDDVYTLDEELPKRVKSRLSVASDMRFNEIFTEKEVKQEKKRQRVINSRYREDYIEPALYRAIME
PI5P4Ka inh: PI5P4K alpha (human) kinase inhibition; AID 652105; actives 1.2% (n = 330,000); P48426; max response, %; PI5P4Kalpha enzyme, ADP-Glo luminescence, 60 min; active compounds read low; active means max response of -50% or lower; inconclusive means between -30% and -50%; inactive means -30% or higher; further: value at the top dose of about 77 µM
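Reactions run in 0.038 M HEPES pH 7.4, 0.28 mM EGTA, 0.1% CHAPS and 5% DMSO, with PI5P4Kalpha, substrate, compound and 5 microM ATP final, one hour at room temperature. Readout is ADP-Glo luminescence.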
KDM4E inh: blocks human JMJD2E demethylase activity; B2RXH2; JMJD2E catalytic domain, FDH-coupled NADH fluorescence (FDH is formaldehyde dehydrogenase); Potency, µM (titrated, usually from 57.1 µM), usual class: inhibitors; actives 1.6% (n = 230,000); AID 2147; active means well fitted inhibition curve with a large enough effect, not every such curve was filed as active; inconclusive means small, poorly fitted or top-dose-only effect, or another doubt; inactive means no such curve, though single readings can be large or run the other way; further: nearly all actives have a fitted effect of over 50% in size
Large screens that a line does not name were inactive. Unless noted, the call rests on the fitted dose curve; in most records, active means well fitted inhibition curve with a large enough effect; inconclusive means small, poorly fitted or top-dose-only effect; inactive means no such curve, though single readings can be large or run the other way.

CCCCn1c(SCC(=O)Nc2cc(C)[nH]n2)nc2ccsc2c1=O	none (no result: PI5P4Ka inh)
COc1ccc(O[C@H]2C=C[C@@H](c3ccccc3)O[C@@H]2CO/N=C(\C)CCN2CCc3nc(-c4ccccc4)c(-c4ccccc4)cc3C2)cc1	KDM4E inh inconclusive (no result: HP1b chromo inh, JMJD2A Tudor inh, PI5P4Ka inh)
N/C(=N\OC(=O)c1ccc(Cl)cc1[N+](=O)[O-])c1ccccn1	JMJD2A Tudor inh inconclusive (no result: KDM4E inh)
O=C(Nc1cccn2nc(COCCO)nc12)C(c1ccccc1)c1ccccc1	none (no result: L3MBTL1 block, HP1b chromo inh, BAZ2B inh, JMJD2A Tudor inh, KDM4E inh)
ON(CCc1ccccn1)Cc1ccccc1	none (no result: L3MBTL1 block, BAZ2B inh, KDM4E inh)
CCOc1ccc(NC(=O)CSc2nnc3c(C)cc4ccccc4n23)cc1	none (no result: L3MBTL1 block, PI5P4Ka inh, KDM4E inh)
Cc1ccc(-n2ncc(C(=O)Nc3ccc4c(c3)OCO4)c2C2CCN(C(=O)OC(C)(C)C)CC2)c(C)c1	BAZ2B inh inconclusive, JMJD2A Tudor inh 32µM (no result: L3MBTL1 block, PI5P4Ka inh, KDM4E inh)
Nc1nonc1-n1nnc(C(=O)N/N=C/c2ccncc2)c1CSc1ccccc1	none (no result: L3MBTL1 block, KDM4E inh)
Cc1cccc(C2c3[nH]c4ccccc4c3CCN2C(=O)c2cc3c([nH]c2=O)CCCC3)n1 (configuration not stated)	BAZ2B inh 45µM, JMJD2A Tudor inh inconclusive, KDM4E inh inconclusive
COc1ccc(N2CCN(C(C)C(=O)N3CCc4ccccc43)CC2)cc1 (configuration not stated)	HP1b chromo inh inconclusive, BAZ2B inh inconclusive, JMJD2A Tudor inh inconclusive (no result: L3MBTL1 block, KDM4E inh)
Cc1ccc2c(c1)c1cccc3c1n2CCN3CCC(N)=O	HP1b chromo inh inconclusive, BAZ2B inh 40µM, JMJD2A Tudor inh 50µM, KDM4E inh inconclusive (no result: L3MBTL1 block)
Cc1nn(-c2nnc(C)c(=O)[nH]2)c(C)c1SCC(=O)Nc1ccc(F)cc1	BAZ2B inh 50µM, JMJD2A Tudor inh 32µM
CCCCn1c(NC(=O)c2ccccc2)nc2ccccc21	KDM4E inh inconclusive (no result: PI5P4Ka inh)
Cc1n[nH]c(C)c1SCC(=O)Nc1ccc(F)cc1	none
CN1/C(=C\C(=S)NC(=O)c2cccc(Br)c2)C(C)(C)c2ccccc21	HP1b chromo inh inconclusive, BAZ2B inh 10µM, JMJD2A Tudor inh 20µM
O=C(N/N=C\c1ccccn1)c1ccccc1O	JMJD2A Tudor inh inconclusive, KDM4E inh inconclusive (no result: L3MBTL1 block)
CCOC(=O)c1cccc(NC(=O)CCn2c(-c3ccc(F)cc3)cc(C(=O)OCC)c2C)c1	none (no result: L3MBTL1 block, PI5P4Ka inh, KDM4E inh)
OC(COCc1cccs1)CN1CCN(c2cccc(Cl)c2)CC1 (configuration not stated)	HP1b chromo inh inconclusive, BAZ2B inh 50µM, JMJD2A Tudor inh 2.8µM, KDM4E inh inconclusive
COc1ccc(Nc2nc(-c3ccc(OC)cc3)cs2)cc1	none (no result: L3MBTL1 block)
CCN1C(=O)/C(=C\c2cn(CCC#N)nc2-c2ccc(F)cc2)SC1=S	HP1b chromo inh inconclusive, BAZ2B inh 35µM, JMJD2A Tudor inh 22µM
Cc1nn(S(=O)(=O)c2cccc([N+](=O)[O-])c2)c(C)c1S(=O)(=O)N1CCOCC1	JMJD2A Tudor inh 79.4µM (no result: L3MBTL1 block, KDM4E inh)
CCn1c(C)[n+](CCOC(C)=O)c2cc(Cl)c(Cl)cc21	BAZ2B inh inconclusive, KDM4E inh 16µM
COc1ccccc1/C=C/C=N/N1CCN(Cc2cccc3ccccc23)CC1	HP1b chromo inh inconclusive, BAZ2B inh 32µM, JMJD2A Tudor inh 11µM
COc1cccc(Nc2nc(-c3sc(N)nc3C)cs2)c1	HP1b chromo inh inconclusive, BAZ2B inh 40µM, JMJD2A Tudor inh inconclusive (no result: PI5P4Ka inh)
CC(=O)NN1C(=O)/C(=C\c2ccc(Br)o2)SC1=S	L3MBTL1 block inconclusive, HP1b chromo inh inconclusive, BAZ2B inh inconclusive
O=C(N/N=C(\c1ccccc1)c1ccccn1)c1cccc([N+](=O)[O-])c1	BAZ2B inh 25µM, JMJD2A Tudor inh inconclusive (no result: L3MBTL1 block)
CC(=O)NN1C(=O)/C(=C/c2ccc(Br)o2)SC1=S	HP1b chromo inh 50µM, PI5P4Ka inh inconclusive, KDM4E inh inconclusive (no result: L3MBTL1 block)
Cc1c(Cl)cccc1-c1ccc(CNCCSc2nnnn2-c2ccccc2)o1	BAZ2B inh inconclusive (no result: L3MBTL1 block, PI5P4Ka inh, KDM4E inh)
CCOC(=O)c1ccc(NS(=O)(=O)c2ccc3c(c2)OCCO3)cc1	none (no result: L3MBTL1 block, PI5P4Ka inh, KDM4E inh)
COc1cc(C2C(=O)N(C3CCCCCC3)CC(=O)N2CCc2ccccc2)ccc1OC(C)C (configuration not stated)	none (no result: L3MBTL1 block, PI5P4Ka inh, KDM4E inh)
Cc1nc2ccn(Cc3ccco3)c(=O)c2cc1C(=O)NCc1ccccc1	none (no result: L3MBTL1 block, PI5P4Ka inh, KDM4E inh)
Cc1coc2c(C)c3oc(=O)c(CCC(=O)N[C@@H](C)C(=O)N[C@@H](Cc4ccccc4)C(=O)O)c(C)c3cc12	BAZ2B inh inconclusive, JMJD2A Tudor inh 89µM (no result: L3MBTL1 block, KDM4E inh)
Cc1cc(N/N=C/c2ccc(F)cc2)nc(NCc2ccccc2)n1	none
CC1CCCN(CCCOc2ccc([N+](=O)[O-])cc2)C1 (configuration not stated)	BAZ2B inh inconclusive, JMJD2A Tudor inh 22µM, KDM4E inh inconclusive
